# Laboratory results as given in ChEMBL document CHEMBL2218924, “A broad activity screen in support of a chemogenomic map for kinase signalling research and drug discovery” (Biochem J, 2013).
# Target: Death-associated protein kinase 1 (Homo sapiens) (UniProt P53355)
# Conditions: at 1 µM
# Chain of Death-associated protein kinase 1 (Homo sapiens) (P53355 whole entry, looked up): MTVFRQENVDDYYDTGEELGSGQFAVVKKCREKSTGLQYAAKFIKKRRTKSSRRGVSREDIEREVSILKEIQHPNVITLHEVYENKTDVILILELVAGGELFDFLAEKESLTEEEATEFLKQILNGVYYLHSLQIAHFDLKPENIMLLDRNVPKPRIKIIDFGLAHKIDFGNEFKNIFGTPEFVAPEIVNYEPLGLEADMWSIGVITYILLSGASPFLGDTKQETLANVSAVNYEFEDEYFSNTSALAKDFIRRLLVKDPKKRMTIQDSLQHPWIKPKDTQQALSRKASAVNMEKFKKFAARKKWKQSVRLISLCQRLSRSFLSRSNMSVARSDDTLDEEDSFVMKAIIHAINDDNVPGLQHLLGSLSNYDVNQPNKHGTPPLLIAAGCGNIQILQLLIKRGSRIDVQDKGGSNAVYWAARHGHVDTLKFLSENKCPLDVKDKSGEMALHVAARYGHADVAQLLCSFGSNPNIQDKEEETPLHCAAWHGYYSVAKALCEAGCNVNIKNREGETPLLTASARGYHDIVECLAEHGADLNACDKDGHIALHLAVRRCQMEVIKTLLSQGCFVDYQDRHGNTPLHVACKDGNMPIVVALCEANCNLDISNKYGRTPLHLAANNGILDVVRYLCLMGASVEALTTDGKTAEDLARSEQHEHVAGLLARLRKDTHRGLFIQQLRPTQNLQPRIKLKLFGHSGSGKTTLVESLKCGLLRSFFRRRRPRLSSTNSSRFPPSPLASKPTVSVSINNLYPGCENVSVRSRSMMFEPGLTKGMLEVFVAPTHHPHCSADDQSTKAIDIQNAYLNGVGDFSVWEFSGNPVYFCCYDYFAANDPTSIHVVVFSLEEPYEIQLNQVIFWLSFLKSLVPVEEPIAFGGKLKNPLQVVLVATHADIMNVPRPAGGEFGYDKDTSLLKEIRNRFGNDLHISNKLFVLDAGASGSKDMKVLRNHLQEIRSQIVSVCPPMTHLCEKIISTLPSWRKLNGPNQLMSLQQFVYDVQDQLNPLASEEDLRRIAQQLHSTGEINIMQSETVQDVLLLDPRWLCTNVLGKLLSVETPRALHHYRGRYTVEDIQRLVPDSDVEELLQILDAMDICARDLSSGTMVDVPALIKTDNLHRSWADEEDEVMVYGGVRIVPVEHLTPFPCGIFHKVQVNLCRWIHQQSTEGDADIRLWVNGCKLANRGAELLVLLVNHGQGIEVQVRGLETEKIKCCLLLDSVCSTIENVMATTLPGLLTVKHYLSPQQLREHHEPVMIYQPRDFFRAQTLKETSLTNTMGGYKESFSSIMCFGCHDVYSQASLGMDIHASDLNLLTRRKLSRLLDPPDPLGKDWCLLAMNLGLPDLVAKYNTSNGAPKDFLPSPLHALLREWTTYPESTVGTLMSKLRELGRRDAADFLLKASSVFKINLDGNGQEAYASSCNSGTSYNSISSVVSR
row,Compound,residual activity [%]
1,Nc1n[nH]c2nc3ccccc3nc12,94
2,COc1cc2ncc(-c3ccccc3)nc2cc1OC,87
3,CC[n+]1c(/C=C/N(C)c2ccccc2)n(-c2ccccc2)c2ccc(-c3nc4ccccc4s3)cc21,79
4,COc1cc2nccc(Oc3ccc(NC(=S)NC(=O)c4ccccc4C)cc3)c2cc1OC,81
5,O=C(c1ccccc1)c1ccc(N2CCOCC2)cc1O,97
6,O=C1NC(=O)c2c1c1c3ccccc3[nH]c1n1cncc21,57
7,O=C(Nc1nc2ccccc2n1CCN1CCOCC1)c1cccc([N+](=O)[O-])c1,85
8,CC(C)n1cnc2/c(=N/c3cccc(Cl)c3)nc(NCCO)[nH]c21,89
9,O=Nc1c(-c2c(O)[nH]c3ccccc23)[nH]c2ccccc12,91
10,Cc1cccc(-c2[nH]c(C(C)(C)C)nc2-c2ccc3c(c2)OCO3)n1,79
11,O=[N+]([O-])c1ccc(-c2nc(-c3ccc(F)cc3)c(-c3ccncc3)[nH]2)cc1,74
12,COc1ccc(Cl)cc1NC(=O)Nc1cc(C)nc2ccccc12,94
13,Cc1cc(Nc2nc(-c3ccccc3)nc3ccccc23)n[nH]1,59
14,CN(C)S(=O)(=O)c1ccc2c(c1)/C(=C/c1cc3c([nH]1)CCCC3)C(=O)N2,90
15,CN(C)c1ccc(/C=C2\C(=O)Nc3ccccc32)cc1,102
16,O=C(CCCc1ccc(-c2ccccc2F)cc1)Nc1ccc(O)cc1,95

row,Compound,residual activity [%]
1,CC(C)c1nn(-c2c(Cl)cccc2Cl)c2nc(Cc3ccc(OCCO)cc3)[nH]c(=O)c12,94
2,CCCC(=O)Oc1ccc2[nH]c(C(=O)c3cc4ccccc4[nH]3)cc2c1,83
3,COc1ccc(C(=O)Nc2sc3c(c2C(N)=O)CCCC3)cc1OC,93
4,CC(C)n1cnc2c(NCc3ccccc3)nc(NCCCO)nc21,83
5,Nc1cccc(-c2cc3c(Oc4cccc(O)c4)ncnc3[nH]2)c1,89
6,NC(=O)c1ccc(-c2nc(-c3ccc4c(c3)OCCO4)c(-c3ccccn3)[nH]2)cc1,86
7,O=C1Nc2ccc(Cl)cc2/C1=C/c1cc(Cl)c(O)c(Cl)c1,79
8,Cn1sc(=O)n(Cc2ccccc2)c1=O,80
9,COc1cc2nccc(Oc3ccc(NC(=O)Nc4cc(C)on4)c(Cl)c3)c2cc1OC,105
10,O=c1cc(-c2cccc3c2Sc2ccccc2S3)oc(N2CCOCC2)c1,91
11,Ic1cccc(CSc2nnc(-c3ccncc3)o2)c1,90
12,CNc1cc2c(Nc3cccc(Br)c3)ncnc2cn1,97
13,CCOC(=O)c1c(C)[nH]c(/C=C2\C(=O)Nc3ccccc32)c1C,83
14,O=C(Nc1cccc(Nc2cc(Nc3cccc(C(F)(F)F)c3)ncn2)c1)C1CC1,109
15,C[C@@H](N)[C@H]1CC[C@H](C(=O)Nc2ccncc2)CC1,102
